{"source": "PubChem BioAssay AID1626", "about": "(SRMLSC, 2009)", "note": "The whole screen tested about 220,000 compounds, of which about 2,000 (0.91%) were called active. About 2% were inconclusive and are not listed. Cut-off read from the data, not from the text of the source: inconclusive = inhibition above about 80% without an active follow-up result; inactive = below that; test concentration not stated here. Not all results are given here. Potency and affinity values are given separately."}
{"assay": "M. tuberculosis H37Rv growth inhibitors, H37Rv strain (AID 1626);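 note: bacteria incubated seven days before Alamar blue readout; 0% = bacteria only wells and 100% = bacteria with antibiotic wells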", "conditions": "stronger effect = higher value, concentration not given here"}
{"compound": "CCC(=O)N1CCN(c2ccc(OC)cc2[N+](=O)[O-])CC1", "inhibition": "-1.32% (inactive)"}
{"compound": "NS(=O)(=O)c1ccc(-c2ccc(/C=C3\\SC(=S)N(C4CCS(=O)(=O)C4)C3=O)o2)cc1", "note": "(stereo unspecified)", "inhibition": "-2.38% (inactive)"}
{"compound": "NS(=O)(=O)c1ccc(-c2ccc(C=NC3CCS(=O)(=O)C3)o2)cc1", "note": "(stereo unspecified)", "inhibition": "-11.7% (inactive)"}
{"compound": "CC(C)Cn1c(N)c(C(=O)COC(=O)c2ccc(F)cc2)c(=O)n(C)c1=O", "inhibition": "6.86% (inactive)"}
{"compound": "CN(C)c1nc(N)nc(CSc2nnnn2-c2ccc(F)cc2)n1", "inhibition": "-2.97% (inactive)"}
{"compound": "CC(=O)c1ccc(OC(=O)c2ccc(Br)o2)cc1", "inhibition": "-1.59% (inactive)"}
{"compound": "CCCOc1ccc(OC(=O)c2ccc(Br)o2)cc1", "inhibition": "3.47% (inactive)"}
{"compound": "CCC(=O)Nc1nonc1-c1nc2ccccc2n1Cc1ccccc1", "inhibition": "22.2% (inactive)"}
{"compound": "CCC(=O)NCCc1nc2ccccc2n1Cc1ccccc1", "inhibition": "-11.3% (inactive)"}
{"compound": "CCC(=O)Nc1nc2ccccc2n1CCN(CC)CC", "inhibition": "-1.49% (inactive)"}
{"compound": "CCC(=O)Nc1nc2ccccc2n1CCN(C)C", "inhibition": "0.79% (inactive)"}
{"compound": "CC(=O)NCCc1nc2ccccc2n1Cc1ccc(Cl)cc1", "inhibition": "-2.45% (inactive)"}
{"compound": "CCC(=O)NCCc1nc2ccccc2n1Cc1ccc(C)cc1", "inhibition": "-3.53% (inactive)"}
{"compound": "NCCNC(=O)Cc1cccc(NC(=O)Cc2ccc(Nc3ncnc4c3ncn4[C@@H]3O[C@H](CO)[C@@H](O)[C@H]3O)cc2)c1", "inhibition": "10.9% (inactive)"}
{"compound": "COc1ccc(C(=O)c2ccc3oc(-c4ccc(OC)cc4)c(C#CCCO)c3c2)cc1", "inhibition": "6.95% (inactive)"}
{"compound": "Cc1ccccc1NC(=O)c1ccc(F)c(S(=O)(=O)N2CCCCC2)c1", "inhibition": "-2.34% (inactive)"}
{"compound": "CCn1cc(Br)c(C(=O)Nc2ccc(F)c(Cl)c2)n1", "inhibition": "-11.6% (inactive)"}
{"compound": "CCOCCCNC(=O)c1ccc(NC(C)=O)cc1", "inhibition": "-8.03% (inactive)"}
{"compound": "CC(=O)C1=C(O)C(=O)N(C)C1c1ccccc1F", "note": "(stereo unspecified)", "inhibition": "0.41% (inactive)"}
{"compound": "CN(C[C@H](Cc1ccccc1)N(C[C@H](CC1CCCCC1)N(CCc1ccccc1)N=O)N=O)N=O", "inhibition": "-1.37% (inactive)"}
{"compound": "CC(C)Sc1ncc(S(=O)(=O)c2ccccc2)c(=O)[nH]1", "inhibition": "-2.21% (inactive)"}
{"compound": "C=CCn1c(O)c(C(C)=Nc2ccc3c(c2)CCC3)c(=O)[nH]c1=O", "inhibition": "54.5% (inactive)"}
{"compound": "CCCCn1c(O)c(C(CC)=Nc2ccc(C(=O)O)cc2)c(=O)[nH]c1=O", "inhibition": "-1.19% (inactive)"}
{"compound": "CCCCn1c(O)c(C(CC)=Nc2ccc3c(c2)CCC3)c(=O)[nH]c1=O", "inhibition": "74.9% (inactive)"}
{"compound": "C=CCn1c(O)c(C(C)=Nc2ccc(NC(C)=O)cc2)c(=O)[nH]c1=O", "inhibition": "-0.17% (inactive)"}
{"compound": "C=CCn1c(O)c(C(C)=Nc2ccc(C(=O)O)cc2)c(=O)[nH]c1=O", "inhibition": "-11.5% (inactive)"}
{"compound": "CCCCn1c(O)c(C(CC)=Nc2ccc(OC)cc2OC)c(=O)[nH]c1=O", "inhibition": "-1.05% (inactive)"}
{"compound": "CCCCn1c(O)c(C(C)=Nc2ccc3c(c2)CCC3)c(=O)[nH]c1=O", "inhibition": "7.92% (inactive)"}
{"compound": "CCCCn1c(O)c(C(C)=Nc2ccc(C(=O)O)cc2)c(=O)[nH]c1=O", "inhibition": "-16.2% (inactive)"}
{"compound": "O=C(O)CC(CNS(=O)(=O)c1cccc2nsnc12)c1ccccc1", "note": "(stereo unspecified)", "inhibition": "2.51% (inactive)"}
{"compound": "O=C1CC(c2nc3ccccc3[nH]2)CN1c1cccc(C(F)(F)F)c1", "note": "(stereo unspecified)", "inhibition": "2.87% (inactive)"}
{"compound": "CN1CCN(C(=S)c2ccc(-c3cccc(Cl)c3Cl)o2)CC1", "inhibition": "2.93% (inactive)"}
{"compound": "Nc1c(Cl)ncnc1N/N=C/c1cccnc1", "inhibition": "3.93% (inactive)"}
{"compound": "Cn1c(N2CCOCC2)cc(=O)n(C)c1=O", "inhibition": "-3.19% (inactive)"}
{"compound": "COc1ccc(CCNC(=O)CSCc2ccc([N+](=O)[O-])cc2)cc1OC", "inhibition": "-5.73% (inactive)"}
{"compound": "CCN(CC)c1ccc(C(=O)OCC(=O)Nc2ccc3[nH]c(=O)[nH]c3c2)cc1", "inhibition": "6.23% (inactive)"}
{"compound": "O=C(Nc1ccc(Br)cc1)C1CCCN(S(=O)(=O)c2cccnc2)C1", "note": "(stereo unspecified)", "inhibition": "-3.26% (inactive)"}
{"compound": "C=CCn1c(CNC(=O)c2ccco2)nnc1SCC(=O)Nc1cccc(F)c1", "inhibition": "2.84% (inactive)"}
{"compound": "CCn1c(SCc2nc3ccccc3c(=O)[nH]2)nc2ccccc21", "inhibition": "11.6% (inactive)"}
{"compound": "COc1ccc2cc(C#N)c(N3CCN(C(=O)c4ccccc4C)CC3)nc2c1", "inhibition": "7.93% (inactive)"}
{"compound": "COc1ccc2nc(N3CCC(O)CC3)c(C#N)cc2c1", "inhibition": "1.43% (inactive)"}
{"compound": "CC(C)CCNC(=O)CCn1c(=S)oc2ccccc21", "inhibition": "-7.67% (inactive)"}
{"compound": "CC(=O)c1ccc(NC(=O)C(C)N2CCN(C/C=C/c3ccccc3)CC2)cc1", "note": "(stereo unspecified)", "inhibition": "53.1% (inactive)"}
{"compound": "Fc1ccc(CSc2nnc(-c3cccnc3)n2Cc2ccco2)cc1", "inhibition": "-3.79% (inactive)"}
{"compound": "CCCc1nc2c(sc3nc4c(cc32)COC(C)(C)C4)c(=O)n1Cc1ccco1", "inhibition": "-1.51% (inactive)"}
{"compound": "CCCCOC(=O)Nc1sc2c(c1C(=O)OC)CCC2", "inhibition": "-0.74% (inactive)"}
{"compound": "S=c1[nH]nc(CSCc2ccccc2Cl)n1C1CCCCC1", "inhibition": "4.24% (inactive)"}
{"compound": "C#CCOCCOCCOCCNc1nc(N2CCN(C(=O)[C@H]([C@@H](C)CC)n3cc([C@@H](N)CC(C)C)nn3)CC2)nc(N2CCN(C(=O)[C@H](Cc3cc4ccccc4[nH]3)n3cc([C@@H](N)C(C)CC)nn3)CC2)n1", "note": "(stereo partly specified)", "inhibition": "45.6% (inactive)"}
{"compound": "C#CCOCCOCCOCCNc1nc(N2CCN(C(=O)[C@H]([C@@H](C)CC)n3cc([C@@H](N)CC(C)C)nn3)CC2)nc(N2CCN(C(=O)[C@H](Cc3cc4ccccc4[nH]3)n3cc([C@@H](N)CC(C)C)nn3)CC2)n1", "inhibition": "33.5% (inactive)"}
{"compound": "C#CCOCCOCCOCCNc1nc(N2CCOCC2)nc(N2CCN(C(=O)[C@H](Cc3cc4ccccc4[nH]3)n3cc([C@@H](N)CC(C)C)nn3)CC2)n1", "inhibition": "-3.36% (inactive)"}
{"compound": "C#CCOCCOCCOCCNc1nc(N2CCN(C(=O)[C@H](CCCCN)n3cc([C@@H](N)CC(C)C)nn3)CC2)nc(N2CCN(C(=O)[C@H](Cc3cc4ccccc4[nH]3)n3cc([C@@H](N)Cc4ccc(O)cc4)nn3)CC2)n1", "inhibition": "59% (inactive)"}
{"compound": "C#CCOCCOCCOCCNc1nc(N2CCN(C(=O)[C@H](Cc3cc4ccccc4[nH]3)n3cc(C(N)CC(C)C)nn3)CC2)nc(N2CCN(C(=O)[C@H](CCC(=O)O)n3cc(C(N)[C@H](C)CC)nn3)CC2)n1", "note": "(stereo partly specified)", "inhibition": "-7.16% (inactive)"}
{"compound": "C#CCOCCOCCOCCNc1nc(N2CCOCC2)nc(N2CCN(C(=O)[C@H](Cc3cc4ccccc4[nH]3)n3cc([C@@H](N)Cc4ccc(O)cc4)nn3)CC2)n1", "inhibition": "52% (inactive)"}
{"compound": "CCOC(=O)C1CCN(C(=O)COc2ccc(S(=O)(=O)N3CCCC3)cc2C)CC1", "inhibition": "8.86% (inactive)"}
{"compound": "N/C(=N\\c1nc2c(c(=O)[nH]1)CCCC2)Nc1ccc(Oc2ccccc2)cc1", "inhibition": "18% (inactive)"}
{"compound": "Cn1c(=O)c2c(nc(CN3CCC(C(N)=O)CC3)n2Cc2c(Cl)cccc2Cl)n(C)c1=O", "inhibition": "-2.69% (inactive)"}
{"compound": "O=C(/C=C/c1ccc(F)cc1)N1CCCN(C(=O)/C=C/c2ccc(F)cc2)CC1", "inhibition": "10.8% (inactive)"}
{"compound": "Cc1ccc(/C=C/C(=O)N2CCN(c3ccc(F)cc3)CC2)o1", "inhibition": "-2.28% (inactive)"}
{"compound": "CCOCCn1c(SCC)nc2c1c(=O)[nH]c(=O)n2C", "inhibition": "-10.1% (inactive)"}
{"compound": "Cc1cc(C)n(-c2nnc(C)c(=O)[nH]2)n1", "inhibition": "-3.09% (inactive)"}
{"compound": "Cc1nn(-c2ccccn2)c(C)c1Oc1ccccc1O", "inhibition": "7.63% (inactive)"}
{"compound": "Cc1cc(C)nc(-n2nc(C)c(Oc3ccccc3O)c2C)n1", "inhibition": "-0.16% (inactive)"}
{"compound": "Cc1cc(C)n(-c2nc(O)cc(=O)[nH]2)n1", "inhibition": "-5.24% (inactive)"}
{"compound": "Cc1cc(Nc2ccc(Cl)cc2)n(-c2cccc(Cl)c2)n1", "inhibition": "4.87% (inactive)"}
{"compound": "COc1ccc(Nc2nc(C)cc(=O)[nH]2)cc1", "inhibition": "-16.4% (inactive)"}
{"compound": "Cc1ccc(OCC(=O)Nc2ccc(Cl)cc2C(=O)c2ccccc2)cc1", "inhibition": "-2.12% (inactive)"}
{"compound": "CCOc1ccc(CNC(=S)N/N=C\\c2ccc([N+](=O)[O-])cc2)cc1", "inhibition": "2.73% (inactive)"}
{"compound": "O=C(NCC(c1ccco1)N1CCCCC1)C(c1ccccc1)c1ccccc1", "note": "(stereo unspecified)", "inhibition": "2.31% (inactive)"}
{"compound": "CC(Oc1ccc(Cl)cc1Cl)c1ccnc2nc(N3CCOCC3)nn12", "note": "(stereo unspecified)", "inhibition": "7.65% (inactive)"}
{"compound": "COc1ccc(NC2c3ccccc3C(=O)N2Cc2ccco2)cc1OC", "note": "(stereo unspecified)", "inhibition": "8.29% (inactive)"}
{"compound": "O=C1c2ccccc2C(Nc2ccc(S(=O)(=O)N3CCCCC3)cc2)N1Cc1ccco1", "note": "(stereo unspecified)", "inhibition": "2.32% (inactive)"}
{"compound": "O=C1c2ccccc2C(Nc2ccc3nc(-c4cccnc4)[nH]c3c2)N1Cc1ccco1", "note": "(stereo unspecified)", "inhibition": "44% (inactive)"}
{"compound": "CCOc1ccccc1NC1c2ccccc2C(=O)N1Cc1ccco1", "note": "(stereo unspecified)", "inhibition": "11.3% (inactive)"}
{"compound": "CCOC(=O)CNC(=O)CSc1nnc(-c2ccc(OC)cc2)n1CC", "inhibition": "-3.53% (inactive)"}
{"compound": "O=C(c1ccco1)N1CCN(Cc2nc(Cc3ccccc3)no2)CC1", "inhibition": "-8.56% (inactive)"}
{"compound": "CCn1c(-c2ccccc2)ccc(C#N)c1=O", "inhibition": "-9.1% (inactive)"}
{"compound": "C#CCn1c(-c2ccccc2)ccc(C#N)c1=O", "inhibition": "8.84% (inactive)"}
{"compound": "CS(=O)(=O)N(CC(=O)Nc1cccc(Cl)c1Cl)c1ccccc1", "inhibition": "-0.62% (inactive)"}
{"compound": "O=C(COC(=O)c1ccc(=O)[nH]c1)Nc1cccc(S(=O)(=O)N2CCOCC2)c1", "inhibition": "9.81% (inactive)"}
{"compound": "CC1CCC/C(=N/NC(=O)c2ccccc2-n2cccc2)C1", "note": "(stereo unspecified)", "inhibition": "-3.77% (inactive)"}
{"compound": "COc1ccc(-n2c(C)cc(/C=C3\\C(=O)NN(c4ccccc4)C3=O)c2C)cc1", "inhibition": "12.4% (inactive)"}
{"compound": "CC(=O)N(Cc1nc2sc(C)c(C)c2c(=O)[nH]1)C1CCCC1", "inhibition": "-8.34% (inactive)"}
{"compound": "Cc1sc2nc(CN(C(=O)NC3CCCCC3)C3CCCCC3)[nH]c(=O)c2c1C", "inhibition": "3.17% (inactive)"}
{"compound": "O=C(Nc1ccncc1)c1ccc(NS(=O)(=O)c2cccc(F)c2)cc1", "inhibition": "7.32% (inactive)"}
{"compound": "NC(N)=N/N=C/c1ccccc1", "inhibition": "12.3% (inactive)"}
{"compound": "CCN(Cc1ccccc1)c1ccc(/C=N/N2CCOCC2)cc1", "inhibition": "2.24% (inactive)"}
